According to PubChem BioAssay (NCI):
Compounds without any hit were thinned out: in the full panel of roughly 79,000, 15% have a hit. Values without a mark were called inactive. Calls of active or inactive are those of the source. Cut-off read from the data, not from the text of the source: active = growth inhibition above about 70%; inactive = the rest.

Assay: NCI Yeast Anticancer Drug Screen. Data for the rad50 strain (AID 155);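 note: 0% = growth of vehicle-only cultures of the same strain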
Conditions: S. cerevisiae rad50 strain growth inhibition; at 50.0 µM; active compounds read high
Procedure, shortened: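 Readout: growth inhibition relative to vehicle-treated cultures. Compound exposure was carried out in a genetically defined yeast strain deficient in DNA damage repair.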

| SMILES | growth inhibition |
| --- | --- |
| CCCN(C)C(C)(C)C(=O)c1ccccc1 | 8.8% |
| Cc1ccc(S(=O)(=O)OC2CN3CCC2CC3)cc1 (stereo not given) | 62.4% |
| O=C(Nc1ccccc1F)C(Cl)(Cl)Cl | 6.55% |
| NC1CC(O)C(O)CC1c1ccc2c(c1)OCO2 (stereo not given) | -26.5% |
| COc1ccc2c(c1)[C@@]13CCCC[C@H]1[C@@H](C2)N(C)CC3=O | 41.5% |
| COC1OCC(N=[N+]=[N-])C(OC)C1O (stereo not given) | 18.8% |
| O=C([CH-]C(=O)c1ccccc1)c1ccccc1.[CH2-]C.[CH2-]C.[Tl+3] | 52.3% |
| CC1OC(O[C@@H]2C=C3CC[C@@H]4[C@H](CC[C@]5(C)[C@@H](c6ccc(=O)oc6)CC[C@]45O)[C@@]3(C)CC2)C(O)C(OC2OC(CO)C(O)C(O)C2O)C1O (stereo not given in full) | 25.7% |
| CC1(C)OC2OCCC(N=[N+]=[N-])C2O1 (stereo not given) | 0.85% |
| CC(C)=CCC/C(C)=N\N=C(N)N | 5.35% |
| C[C@]12CC[C@@H]3C4=CC(=O)CC[C@@H]4CC[C@H]3[C@@H]1CC[C@@H]2O | -4.3% |
| CN1CCc2cc3c(cc2[C@H]1[C@@H]1OC(=O)c2c1ccc1c2OCO1)OCO3 | -11.4% |
| COc1cc(C=C2C(=O)NC(=S)NC2=O)cc(OC)c1OC | 5.05% |
| Nc1nc(N)c2[nH]c(N)nc2n1 | -9.65% |
| C[C@]12CC[C@@H](O)C[C@H]1[C@@H](O)C[C@@H]1[C@@H]2CC[C@]2(C)C(=O)CC[C@@H]12 | -17.4% |
| C=[CH][Sn]([CH]=C)([c]1ccccc1)[c]1ccccc1 | -7.5% |
| CNC(=O)c1[nH]cnc1/N=N/N(C)N | 85.2% (active) |
| NC(Cc1ccccc1)c1nn[nH]n1 (stereo not given) | -10.2% |
| CC(C)OP(=O)(OCCCO)C(Cl)Cl (stereo not given) | 0.35% |
| C[C@]12CC[C@H]3[C@@H](CC[C@H]4N(CCCl)CCC[C@]34C)[C@@H]1CC[C@@H]2O | 15.9% |

| SMILES | growth inhibition |
| --- | --- |
| O=P(O)(O)c1ccccc1 | -10.4% |
| N#C[CH2][Sn]([c]1ccccc1)([c]1ccccc1)[c]1ccccc1 | 98.8% (active) |
| CCC1(CCNC(=O)CCl)C(=O)NC(=O)NC1=O | 3.05% |
| O=c1c2ccccc2nc(-c2ccccc2Cl)n1-c1nnc(C(F)(F)F)s1 | -13.8% |
| C/C(=N\N=C(N)N)C(CN(C)C)C(c1ccccc1)c1c(O)c2ccccc2oc1=O (stereo not given) | 25.6% |
| C1=CC2C=CC(C=C1)[PH+]2c1ccccc1.[C-]#[O+].[C-]#[O+].[C-]#[O+].[C-]#[O+].[C-]#[O+].[Cr] (stereo not given) | -30.4% |
| O=C(O)C(Cl)Cl | -1.6% |
| C[n+]1ccc2ccccc2c1-c1c2ccccc2cc[n+]1C | 27.4% |
| O=[N+]([O-])c1ccc2sc3ccccc3c2c1 | 63.1% |
| COc1c(O)cc2c(c1OC)-c1ccc(SC)c(=O)cc1C(NC(C)=O)CC2 (stereo not given) | 10.4% |
| O=P(O)(NCCCl)NCCCl | -24.4% |
| CC(=O)O[C@H]1C(=O)[C@@]2(C)[C@H]([C@H](OC(=O)c3ccccc3)[C@@]3(O)C[C@H](O)C(C)=C1C3(C)C)[C@]1(OC(C)=O)CO[C@@H]1C[C@@H]2O | 8.05% |
| C1CN([PH+](N2CC2)N2CC2)CCO1.C1CN([PH+](N2CC2)N2CC2)CCO1.[Cl][Pt][Cl] | 5.3% |
| CC(=O)Nc1cc([As](=O)(O)O)ccc1O | 31.6% |
| COC(=O)C1=C(O)C(C(=O)OC)C2/C(=[N+](/[O-])O)c3c(cc([N+](=O)[O-])cc3[N+](=O)[O-])C1C2[N+](=O)[O-] (stereo not given) | 75.8% (active) |
| c1cc2c(cc1NC1=NCCO1)CCC2 | 3.65% |
| O=[N+]([O-])c1ccc(P2(=O)Nc3ccccc3N2)cc1 | -21.9% |
| Oc1cccc(-c2ccccc2)c1 | 20.5% |
| O=[Se](=O)(O)O | -45% |
| ClCCN(CCCl)c1ncnc2c1ncn2Cc1ccccc1 | 2.9% |

Assay: NCI Yeast Anticancer Drug Screen. Data for the mec2-1 strain (AID 157)
Conditions: S. cerevisiae mec2-1 strain, at 50.0 µM, active compounds read high
Procedure, shortened: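 Mutant yeast (mec2-1) grown with compound; growth inhibition relative to vehicle control reported.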

| SMILES | growth inhibition |
| --- | --- |
| CCCN(C)C(C)(C)C(=O)c1ccccc1 | -3.95% |
| Cc1ccc(S(=O)(=O)OC2CN3CCC2CC3)cc1 (stereo not given) | -2.95% |
| O=C(Nc1ccccc1F)C(Cl)(Cl)Cl | -5.2% |
| NC1CC(O)C(O)CC1c1ccc2c(c1)OCO2 (stereo not given) | -4.45% |
| COc1ccc2c(c1)[C@@]13CCCC[C@H]1[C@@H](C2)N(C)CC3=O | 26.9% |
| COC1OCC(N=[N+]=[N-])C(OC)C1O (stereo not given) | -12.4% |
| O=C([CH-]C(=O)c1ccccc1)c1ccccc1.[CH2-]C.[CH2-]C.[Tl+3] | 35.6% |
| CC1OC(O[C@@H]2C=C3CC[C@@H]4[C@H](CC[C@]5(C)[C@@H](c6ccc(=O)oc6)CC[C@]45O)[C@@]3(C)CC2)C(O)C(OC2OC(CO)C(O)C(O)C2O)C1O (stereo not given in full) | 5.65% |
| CC1(C)OC2OCCC(N=[N+]=[N-])C2O1 (stereo not given) | -5.35% |
| CC(C)=CCC/C(C)=N\N=C(N)N | -8.65% |
| C[C@]12CC[C@@H]3C4=CC(=O)CC[C@@H]4CC[C@H]3[C@@H]1CC[C@@H]2O | -12.1% |
| CN1CCc2cc3c(cc2[C@H]1[C@@H]1OC(=O)c2c1ccc1c2OCO1)OCO3 | -38.5% |
| COc1cc(C=C2C(=O)NC(=S)NC2=O)cc(OC)c1OC | -15.9% |
| Nc1nc(N)c2[nH]c(N)nc2n1 | -12.2% |
| C[C@]12CC[C@@H](O)C[C@H]1[C@@H](O)C[C@@H]1[C@@H]2CC[C@]2(C)C(=O)CC[C@@H]12 | -4.35% |
| C=[CH][Sn]([CH]=C)([c]1ccccc1)[c]1ccccc1 | -12.8% |
| CNC(=O)c1[nH]cnc1/N=N/N(C)N | 91.8% (active) |
| NC(Cc1ccccc1)c1nn[nH]n1 (stereo not given) | -19.1% |
| CC(C)OP(=O)(OCCCO)C(Cl)Cl (stereo not given) | 17.1% |
| C[C@]12CC[C@H]3[C@@H](CC[C@H]4N(CCCl)CCC[C@]34C)[C@@H]1CC[C@@H]2O | 15.9% |

| SMILES | growth inhibition |
| --- | --- |
| O=P(O)(O)c1ccccc1 | -3.85% |
| N#C[CH2][Sn]([c]1ccccc1)([c]1ccccc1)[c]1ccccc1 | 98.8% (active) |
| CCC1(CCNC(=O)CCl)C(=O)NC(=O)NC1=O | -4.5% |
| O=c1c2ccccc2nc(-c2ccccc2Cl)n1-c1nnc(C(F)(F)F)s1 | -13.1% |
| C/C(=N\N=C(N)N)C(CN(C)C)C(c1ccccc1)c1c(O)c2ccccc2oc1=O (stereo not given) | 23.4% |
| C1=CC2C=CC(C=C1)[PH+]2c1ccccc1.[C-]#[O+].[C-]#[O+].[C-]#[O+].[C-]#[O+].[C-]#[O+].[Cr] (stereo not given) | 2.1% |
| O=C(O)C(Cl)Cl | -29.6% |
| C[n+]1ccc2ccccc2c1-c1c2ccccc2cc[n+]1C | 3.65% |
| O=[N+]([O-])c1ccc2sc3ccccc3c2c1 | 12.2% |
| COc1c(O)cc2c(c1OC)-c1ccc(SC)c(=O)cc1C(NC(C)=O)CC2 (stereo not given) | -9.4% |
| O=P(O)(NCCCl)NCCCl | -17.9% |
| CC(=O)O[C@H]1C(=O)[C@@]2(C)[C@H]([C@H](OC(=O)c3ccccc3)[C@@]3(O)C[C@H](O)C(C)=C1C3(C)C)[C@]1(OC(C)=O)CO[C@@H]1C[C@@H]2O | -10.9% |
| C1CN([PH+](N2CC2)N2CC2)CCO1.C1CN([PH+](N2CC2)N2CC2)CCO1.[Cl][Pt][Cl] | 26.6% |
| CC(=O)Nc1cc([As](=O)(O)O)ccc1O | 14.3% |
| COC(=O)C1=C(O)C(C(=O)OC)C2/C(=[N+](/[O-])O)c3c(cc([N+](=O)[O-])cc3[N+](=O)[O-])C1C2[N+](=O)[O-] (stereo not given) | 81% (active) |
| c1cc2c(cc1NC1=NCCO1)CCC2 | 4.65% |
| O=[N+]([O-])c1ccc(P2(=O)Nc3ccccc3N2)cc1 | -12.7% |
| Oc1cccc(-c2ccccc2)c1 | 17.2% |
| O=[Se](=O)(O)O | -20.2% |
| ClCCN(CCCl)c1ncnc2c1ncn2Cc1ccccc1 | 17.4% |
